# Bioassay records: PubChem BioAssay, National Center for Advancing Translational Sciences (NCATS)
# Shown are actives, neighbours in structure and some others; about 19% of the full set was active somewhere.
# HepG2 tox: HepG2 cytotoxicity, counter-screen for TGF-b inhibitors; Potency, µM (top dose mostly 46.1 µM), for inactives: top-dose activity change, negative = cytotoxicity, usual class: cytotoxic; 410,000 tested, 0.76% active; AID 588856; HepG2 CAGA-GFP viability, ATP luminescence, 18 h; also: potency is read from the fitted curve at half-maximal effect
#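 CellTiter-Glo luminescence gave cytotoxicity after 18 hours at 37 degrees C. The cells were HepG2 CAGA-GFP in 1% FBS DMEM, stimulated with 500 pg/mL TGF-beta after compound addition. %Activity was normalised to no-cell wells (complete cell-killing) and DMSO (no toxicity), and curves were fitted and classified.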
# S-ASM inh: human S-ASM enzyme inhibition; 340,000 tested, 0.006% active; P17405; placental ASM, HMU-PC fluorogenic substrate, 60 min; Potency, µM (series often up to 57.5 µM), without a hit: at the highest dose activity change, negative = inhibition, hits mostly inhibitors; also: potency is read from the fitted curve at half-maximal effect
# Target sequence (P17405 47-631 limits assumed): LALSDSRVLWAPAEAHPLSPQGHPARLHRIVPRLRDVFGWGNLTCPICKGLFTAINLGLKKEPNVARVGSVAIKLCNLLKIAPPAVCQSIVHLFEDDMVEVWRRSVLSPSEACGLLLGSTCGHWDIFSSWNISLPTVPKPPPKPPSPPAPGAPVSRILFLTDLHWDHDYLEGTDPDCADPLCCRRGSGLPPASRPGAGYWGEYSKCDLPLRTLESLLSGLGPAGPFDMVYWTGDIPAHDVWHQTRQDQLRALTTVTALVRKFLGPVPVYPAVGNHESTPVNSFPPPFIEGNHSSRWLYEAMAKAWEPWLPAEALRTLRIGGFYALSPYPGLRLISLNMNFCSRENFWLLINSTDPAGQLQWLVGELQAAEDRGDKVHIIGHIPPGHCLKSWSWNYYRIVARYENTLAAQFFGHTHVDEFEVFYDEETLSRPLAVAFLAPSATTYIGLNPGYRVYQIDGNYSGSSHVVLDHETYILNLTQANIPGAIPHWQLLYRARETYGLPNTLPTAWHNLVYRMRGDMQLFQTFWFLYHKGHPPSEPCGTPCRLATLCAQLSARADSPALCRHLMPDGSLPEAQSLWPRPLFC
#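 Fluorescence read-out (Ex 386 nm, Em 447 nm) after stopping the reaction at pH 10. Enzyme: ASM from human placenta; substrate HMU-PC0, 9 uM final; 60 min, 37 °C. Compound preincubation 10 min, ambient temperature.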
# DT40 TDP1 CPT: growth inhibition of DT40 Tdp1-/-;hTDP1 cells with camptothecin (screen for TDP1 inhibitors) | chicken DT40 Tdp1-/-;hTDP1 cells + 20 nM CPT, ATP luminescence, 48 h | Potency, µM (series often up to 46.2 µM), inactives show at the highest dose activity change, negative = growth inhibition, usual class: inhibitors | 420,000 tested, 12% active; also: potency is read from the fitted curve at half-maximal effect; % is scaled to controls: 0 for no effect and ±100 for the full control effect; nearly all actives have a fitted effect of over 55% in size
#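 Chicken DT40 Tdp1-/- cells complemented with human TDP1, 400 cells/well, exposed to compounds plus 20 nM camptothecin for at least 48 h at 37 C; viability read as ATP content by CellTiter-Glo luminescence.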
# IL-1B inflam inh: inflammasome signaling inhibition, IL-1 beta readout. THP-1 LPS/ATP IL-1B secretion, AlphaLISA, 16 h; hits give low values. activity change, % at 57.5 µM. 360,000 tested, 4.7% active. AID 743279; in the data active = activity change below about -50%; inconclusive = mostly about -30% to -49%; also: % is scaled to controls: 0 for no effect and ±100 for the full control effect
#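 THP-1 cells pretreated 1 hr with compounds (up to 57.5 uM final), then stimulated with LPS (250 ng/mL final) plus ATP (1.25 mM final); secreted IL-1B measured by AlphaLISA after 16 hr, decreased signal indicating inhibition.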
# TGFb SMAD3 inh: blocks TGF-b signaling | HepG2 CAGA-GFP TGF-b/SMAD3 reporter, GFP fluorescence, 18 h; TGF-beta stimulated, 500 pg/mL final | AID 588855 | Potency, µM (series often up to 46.1 µM), without a hit: at the top dose activity, negative = inhibition, most hits filed as inhibitors | 410,000 tested, 1.2% active; also: potency is read from the fitted curve at half-maximal effect; % is scaled to controls: 0 for no effect and ±100 for the full control effect; nearly all actives have a fitted effect of over 65% in size
#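 Inhibition of TGF-beta-driven CAGA-GFP reporter expression in HEPG2 cells is measured by cellular GFP fluorescence after 18 h stimulation with 500 pg/mL recombinant TGF-beta in 1% FBS medium at 37 degrees C.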
# TDP1 cell noCPT: qHTS for Inhibitors of human tyrosyl-DNA phosphodiesterase 1 (TDP1): qHTS in cells in absence of CPT. AID 686978, 2013. 420,000 tested, 15% active. Potency, µM (highest dose often 46.2 µM), inactives show top-dose activity change, negative = growth inhibition, actives largely listed as inhibitors. DT40 Tdp1-/- hTDP1 cells, no CPT, ATP luminescence, 48 h; also: potency is read from the fitted curve at half-maximal effect; % is scaled to controls: 0 for no effect and ±100 for the full control effect; nearly all actives have a fitted effect of over 55% in size
#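 Cells were dispensed at 400 per well, compounds added by pin tool, plates incubated ≥48 hr at 37 °C, then CellTiter-Glo added for 30 min at room temperature before luminescence reading. Line: DT40 Tdp1-/- complemented with hTDP1; camptothecin omitted.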
# Active calls of the source: *; i = inactive; ? = inconclusive; nt = no result shown; [ ] = remark or other dose. Unless noted, calls follow the shape of the dose curve; as a rule, active = well fitted curve in the direction sought with a large enough effect; inconclusive = small, poorly fitted or top-dose-only effect, or another doubt; inactive = no such curve, though single readings can be large; an effect the other way counts as inactive or inconclusive.
SMILES,HepG2 tox,S-ASM inh,DT40 TDP1 CPT,IL-1B inflam inh,TGFb SMAD3 inh,TDP1 cell noCPT
CC1CCCCN1Cc1c(O)ccc2c(=O)c(-c3ccc(Cl)cc3)coc12 (stereo not given),-4%,44%,7.3µM*,?,2%,18µM*
COc1ccccc1N(CN1CCCC1=O)C(=O)c1c(F)cccc1Cl,0%,1%,21µM*,11,12%,10µM*
CCOC(=O)C1=C(O)/C(=C\c2cc(C)n(-c3ccc(F)cc3)c2C)N=C1C,3%,26%,?,-19,3%,15µM*
Cc1c(Cl)cc(-n2cnnn2)cc1[N+](=O)[O-],-1%,7%,-29%,35,1%,-29%
Cc1cc(C(F)F)n2nc(C(=O)Nc3cccc(S(=O)(=O)N4CCOCC4)c3)nc2n1,-14%,-4%,-3%,-2,9%,-17%
Cc1ccc(N2CCN(c3ccc(NCc4nc5ccccc5n4C)cc3)CC2)cc1,-18%,64%,?,6,0%,16µM*
COc1ccc(C(=O)c2ccccc2CN2C(=O)c3ccccc3C2=O)cc1,5%,-3%,?,-3,27%,-21%
CC(OC(=O)C1CCCC1)C(=O)Nc1ccc(S(N)(=O)=O)cc1 (stereo not given),0%,-1%,-29%,6,1%,?
CCOc1ccccc1CN1CCN(C2CCSCC2)CC1CCO (stereo not given),-17%,2%,7%,1,1%,2%
CCOC(=O)C1CCCN(C(=O)Cn2nc(C)n3nc(-c4ccccc4)cc3c2=O)C1 (stereo not given),2%,-1%,15µM*,12,5%,?
C/C(=N\Nc1cccc([N+](=O)[O-])c1)c1ccccc1O,-18%,-11%,?,-22,2%,?
Cc1cc(C)c(NC(=O)CSc2nc(C)cc(C)c2C#N)c(C)c1,-7%,nt,nt,nt,4%,nt
N#C/C(=C\c1ccccc1Br)C(=O)NC1CC1,-18%,-3%,?,-9,4%,-26%
Fc1ccc(Br)cc1C1C=C(c2cccnc2)Nc2ncnn21 (stereo not given),1%,45%,16µM*,29,0%,16µM*
CN(C)c1nc(OCCNC(=O)COc2ccc(Cl)cc2Cl)nc(N2CCOCC2)n1,-30%,-1%,15µM*,19,-7%,13µM*
CS(=O)(=O)N1CCC2(CC1)CN(C(=O)Nc1ccccc1)C2,nt,nt,5%,nt,nt,-6%
CCC(C)NC(=O)COc1ccc(OCc2ccccc2)cc1 (stereo not given),2%,-1%,?,19,-7%,26µM*
COc1ccc(S(=O)(=O)Nc2cccc3ccc(O)cc23)cc1,4%,-1%,6.5µM*,34,?,7.3µM*
CN(C)/N=C/c1ccc(/C=N/NC(N)=S)o1,-14%,5%,-7%,9,-2%,-28%
OC(c1ccc(F)c(F)c1)c1ncc(-c2ccccc2F)[nH]1 (stereo not given),-21%,nt,?,27,2%,?
CCC(C)NC(=S)N(CCc1ccccc1)Cc1cc2cc(OC)c(OC)cc2[nH]c1=O (stereo not given),-5%,-16%,?,?,?,18µM*
CC(C)N1CCCC(C)(C(=O)Nc2ccc3c(c2)OCO3)C1 (stereo not given),-66%,nt,6%,19,26%,-3%
CCOC(=O)c1c(NC(=O)CCS(=O)(=O)c2ccccc2)sc2c1CC(C)(C)NC2(C)C,0%,0%,-98%,i,?,?
COc1cccc(NC(=O)CN(C)C(=O)CNC(=O)c2ccc3ccccc3c2)c1,6%,-6%,-1%,-100*,?,5%
O=C(CCCSc1nnc(Nc2ccccc2F)s1)N1CCOCC1,-10%,5%,-5%,-20,-2%,?
SMILES,HepG2 tox,S-ASM inh,DT40 TDP1 CPT,IL-1B inflam inh,TGFb SMAD3 inh,TDP1 cell noCPT
CCc1ccc(N(C(=O)c2snc(C(N)=O)c2N)C(C(=O)NCCC(C)C)c2c[nH]c3ccccc23)cc1 (stereo not given),8%,37%,?,-6,1%,?
Nc1ccn(C[C@@H](CO)OCP(=O)(O)O)c(=O)n1,nt,nt,-12%,nt,nt,1%
O=C(N/N=C/c1ccccc1O)C1(O)c2ccccc2-c2ccccc21,-39%,342%,8.2µM*,73,?,5.8µM*
O=C(COC(=O)c1ccc(N2CCOCC2)c([N+](=O)[O-])c1)Nc1ccc2c(c1)OCO2,11%,-3%,-17%,0,0%,?
Cc1cccc(Cn2ccn(Cc3ccc(Cl)cc3)c(=O)c2=O)c1,1%,nt,?,nt,12%,-12%
Cc1ccc(NC(=O)NCCN2CCCCC2)cc1Cl,-17%,0%,-26%,?,7%,-30%
Cc1ccccc1NC(=O)c1ccc2ccccc2c1,3%,-4%,-17%,-4,-4%,-10%
CCN(CC)CCn1c2c(c(SCC(=O)Nc3nc4ccccc4s3)nc1=O)CCC2,-31%,2%,-2%,-99*,-6%,?
CCCCC[C@H](C)N1C[C@@H](COCc2ccccc2)Oc2cc(N3CC[C@H](O)C3)ccc2S1(=O)=O,nt,nt,?,-7,nt,?
CSc1nnc(C)c(=O)n1COC(=O)COc1ccc(Cl)cc1,-15%,0%,?,0,-25%,-14%
O=C(CC1CC2CCC1C2)NCCc1ccc(Cl)cc1 (stereo not given),1%,-3%,?,-22,-11%,-29%
Cc1nc(Nc2ccccc2)sc1C(=O)Nc1ccccc1,-30%,0%,21µM*,-65*,2%,?
Cc1ccccc1Cn1nc(C)c(NC(=O)c2noc3c2CCc2ccccc2-3)c1C,-22%,-5%,21µM*,-6,?,13µM*
CCOC(=O)NC(=O)/C(C#N)=C\NNc1ncc(C(F)(F)F)cc1Cl,-2%,3%,23%,-18,6%,0%
COc1ccc(-c2cc(C(F)F)n3ncc(C(=O)N4CCCCC4)c3n2)cc1,0%,262%,?,-28,-16%,?
O=C(COc1ccc2c(c1)C(=O)CC1(CCCCC1)O2)NCc1ccccc1,-7%,240%,?,20,-4%,21µM*
Cc1ccc(-n2ncc(C(=O)NCc3ccc4c(c3)OCO4)c2C2CCN(C(=O)OC(C)(C)C)CC2)cc1C,-28%,nt,23µM*,nt,?,?
Cc1ccc(NS(=O)(=O)c2cccc(C(=O)NCCCN3CCCC3=O)c2)cc1,-15%,-3%,3%,15,-18%,4%
